Data taken from the antibiotic and cytotoxicity screens of Wong et al. (2023).
Among all 39,000 compounds or so, about 1,500 (3.8%) were called active. Many of the other results were omitted from the sample, so actives are more common in it than they were.

Test system: HSkMC (human skeletal muscle cells)
Assay: cytotoxicity call (relative viability < 0.9)
Conditions: 10 µM

Row | SMILES | cytotoxicity call
1 | CN1CCN(C(=O)CN=[N+]=[N-])CC1 | inactive
2 | COCCCNC(=O)[C@@]1(Cc2ccccc2CN=[N+]=[N-])N=C(c2ccc(OCCCO)cc2)O[C@H]1c1ccccc1CN=[N+]=[N-] | inactive
3 | CC(=O)OC1CC2(C)C(c3ccoc3)CC3OC32C2(C)C(=O)C(O)=C3C(C)(C)C(=O)C=CC3(C)C12 (stereo unspecified) | active
4 | NC(=O)c1ccc(N)nc1 | inactive
5 | NCC(=O)c1ccccc1 | inactive
6 | [N-]=[N+]=CC(=O)OCC(N)C(=O)O (stereo unspecified) | inactive
7 | C[C@@H]1CN([C@@H](C)CO)C(=O)CCCn2cc(nn2)CO[C@@H]1CN(C)C(=O)Oc1ccc2ccccc2c1 | inactive
8 | Cc1noc(C)c1CN1CCNCC1 | inactive
9 | O=C1C[C@@H](CO)CN1 | inactive
10 | COc1cc(CCN)ccc1O | inactive
11 | CN1CCC2(C)c3cc(O)ccc3N(C)C12.O=C(O)C=CC(=O)O (stereo unspecified) | inactive
12 | CC[C@@H](C)[C@H]1NC(=O)C(C(C)=O)=C1O | inactive
13 | c1cn(C[C@H]2CC[C@H]3NCCO[C@@H]23)cn1 | inactive
14 | C[C@@H]1CN([C@H](C)CO)C(=O)CCCn2nncc2CO[C@@H]1CN(C)C(=O)Oc1cccc2ccccc12 | inactive
15 | CN1CCc2cc3c(cc2[C@@H]1O)OCO3 | inactive
16 | CC(=O)OC1CCC2(C)C(=CCC3C4CCC(=O)C4(C)CCC32)C1 (stereo unspecified) | inactive
17 | COCC(=O)N1[C@@H]2c3ccc(C4=CCCC4)c(=O)n3C[C@H]1[C@H](CO)[C@H]2C(=O)OC | inactive
18 | NCCc1nccs1 | inactive
19 | CC(CO)NC(=O)C1C=C2c3cccc4[nH]cc(c34)CC2N(C)C1.O=C(O)C=CC(=O)O (stereo unspecified) | inactive
20 | N=C(N)N/N=C/c1ccc2c(c1)OCO2 | inactive
21 | COCC12CN(C=O)C3C4C(OC)C1C3(C(OC)CC2O)C1CC2(O)C(OC)C(O)C4(OC(C)=O)C1C2OC(=O)c1ccccc1 (stereo unspecified) | inactive
22 | O=C(NC(=O)c1c(F)cccc1F)Nc1ccc(Cl)cc1 | inactive

Row | SMILES | cytotoxicity call
23 | Cc1n[nH]c(=O)nc1N1CCN(C)CC1 | inactive
24 | COC(=O)[C@@H]1[C@@H](CO)[C@@H]2Cn3c(ccc(C4=CCCC4)c3=O)[C@H]1N2S(=O)(=O)c1cn(C)cn1 | inactive
25 | CCN1C[C@H]2CN(Cc3nccn3C)C[C@H]2C1=O | inactive
26 | CCCCCC1C(=O)OC(C)C(NC(=O)c2cccc(NC=O)c2O)C(=O)OC(C)C1OC(=O)CC(C)C (stereo unspecified) [ANTIMYCIN A (A1 shown) ] | inactive
27 | CCCCCCCCCCCCCC(=O)O[C@@H]1[C@@H](C)[C@@]2(O)[C@@H](C=C(CO)C[C@]3(O)C(=O)C(C)=C[C@@H]23)[C@@H]2C(C)(C)[C@]12OC(C)=O | active
28 | COC(=O)C[C@H]1CC[C@H]2NC[C@H](O)COC[C@@H]2O1 | inactive
29 | C=C(C)[C@@H]1CCC(C)=C[C@H]1c1c(O)cc(CCCCC)cc1O | active
30 | COc1cccc2c1C(=O)c1c(O)c3c(c(O)c1C2=O)C[C@@](O)(C(=O)CO)C[C@@H]3O[C@H]1C[C@H](N2CCO[C@H](OC)C2)[C@H](O)[C@H](C)O1 | active
31 | CCC[C@@H](CN)c1ccc(F)cc1 | inactive
32 | CN(C)C(=O)C(CCN1CCC(O)(c2ccc(Cl)cc2)CC1)(c1ccccc1)c1ccccc1.Cl | inactive
33 | Cc1cc(C2=NO[C@](c3cc(Cl)cc(Cl)c3)(C(F)(F)F)C2)ccc1C(=O)NCC(=O)NCC(F)(F)F | active
34 | OCC1CCCN2CCCCC12 (stereo unspecified) | inactive
35 | CC(=O)O[C@@]12CO[C@@H]1C[C@H](O)[C@@]1(C)C(=O)[C@H](O)C3=C(C)[C@@H](OC(=O)[C@H](O)[C@@H](NC(=O)c4ccccc4)c4ccccc4)C[C@](O)([C@@H](OC(=O)c4ccccc4)[C@H]21)C3(C)C | inactive
36 | C[C@@H]1O[C@@H](O[C@H]2CC[C@]3(C=O)[C@H]4CC[C@]5(C)[C@@H](C6=CC(=O)OC6)CC[C@]5(O)[C@@H]4CC[C@]3(O)C2)[C@H](O)[C@H](O)[C@H]1O | active
37 | Br.COC(=O)C1=CCCN(C)C1 | inactive
38 | CO[C@H]1[C@H](O)[C@@H](O[C@H]2[C@@H](C)O[C@@H](O[C@H]3[C@H](C)O[C@H](O[C@H]4CC[C@@]5(C)[C@@H](CC[C@@]6(O)[C@@H]5C[C@@H](O)[C@]5(C)[C@]6(O)CC[C@@]5(O)[C@@H](C)O)C4)C[C@@H]3OC)C[C@H]2OC)O[C@@H](C)[C@H]1O | inactive
39 | COc1cc(C2c3cc4c(cc3C(O)C3COC(=O)C23)OCO4)cc(OC)c1OC (stereo unspecified) | inactive
40 | COc1ccc(OC(=O)N(C)C[C@H]2OCc3ccccc3-c3c(n(C)c4ccccc34)C(=O)N([C@@H](C)CO)C[C@H]2C)cc1 | inactive
41 | CC(=O)OC(C)(C)/C=C/C(=O)C(C)(O)[C@H]1[C@H](O)C[C@@]2(C)[C@H]3CC=C4[C@@H](C[C@H](O)C(=O)C4(C)C)[C@]3(C)C(=O)C[C@]12C (stereo partly specified) | inactive
42 | COCC(=O)N1C[C@@H]2c3ccccc3CN[C@@H]2C1 | inactive
43 | O=C1CO[C@H]2CNC[C@@H]2N1CC1CCCC1 | inactive
44 | CNC(=O)Oc1ccc2c(c1)C1(C)CCN(C)C1N2C (stereo unspecified) | inactive

Row | SMILES | cytotoxicity call
45 | CC12CCC3C(CCC4(O)CC(O)CCC34C=O)C1(O)CCC2C1=CC(=O)OC1 (stereo unspecified) | active
46 | CNC(=O)Oc1ccc2c(c1)C1(C)CCN(C)C1N2C.O=C(O)c1ccccc1O (stereo unspecified) | inactive
47 | COC(=O)[C@]1(Cc2ccccc2N=[N+]=[N-])N=C(c2ccc(OCCCO)cc2)O[C@@H]1c1ccccc1N=[N+]=[N-] | active
48 | O=C1C=CC(=O)c2c(O)cccc21 | inactive
49 | O=c1cccc2n1C[C@@H]1C[C@H]2CN(CCO)C1 | inactive
50 | N#CC[N+]12CCN(CC1)CC2 | inactive
51 | CCC1(c2ccccc2)C(=O)NC(=O)NC1=O | inactive
52 | CNc1ccccc1C(=O)O | inactive
53 | CC(C)(O)/C=C/C(=O)[C@](C)(O)[C@H]1[C@H](O)C[C@@]2(C)[C@H]3CC=C4[C@@H](CC(=O)C(=O)C4(C)C)[C@]3(C)C(=O)C[C@]12C | active
54 | Oc1ccccc1-c1ccccc1O | inactive
55 | C[C@]12C(=O)OC(=O)[C@]1(C)[C@H]1CC[C@H]2O1 | active
56 | CC12CCC(O)CC1CCC1C2CC(O)C2(C)C(C3=CC(=O)OC3)CCC12O (stereo unspecified) | active
57 | O=C1N[C@@H]2C(=C[C@H](O)[C@@H](O)[C@H]2O)c2cc3c(c(O)c21)OCO3 | active
58 | CC1=C[C@H]2[C@]3(O)[C@H](C=C(CO)C[C@]2(O)C1=O)[C@H]1C(C)(C)[C@@]1(O)[C@H](O)[C@@H]3C | inactive
59 | C[C@H](N)[C@H](O)c1ccc(O)c(O)c1 | inactive
60 | COc1cc2c(cc1OC)C1C(=O)c3ccc4oc(C(C)C)cc4c3OC1CO2 (stereo unspecified) | inactive
61 | CCCCCCCCCC(=O)O[C@@H]1[C@@H](C)[C@@]2(O)[C@@H](C=C(CO)C[C@]3(O)C(=O)C(C)=C[C@@H]23)[C@@H]2C(C)(C)[C@]12OC(=O)CCCCCCCCC | inactive
62 | Cl.Cn1c(CCCC(=O)O)nc2cc(N(CCCl)CCCl)ccc21 | inactive
63 | C=CCC1(O)CCC2C3CCC4=CC(=O)CCC4=C3C=CC21C (stereo unspecified) | inactive
64 | Cl.c1cncc(C2CCCCN2)c1 (stereo unspecified) | inactive
65 | [N-]=[N+]=NCc1ccccc1C[C@]1(C(=O)NCCN2CCOCC2)N=C(c2ccc(OCCCO)cc2)O[C@H]1c1ccccc1N=[N+]=[N-] | inactive
66 | CC(=O)OC1CC(OC(C)=O)C2(C)C(CC(OC(C)=O)C3(C)C2CCC2(C)C(c4ccoc4)C(=O)C4OC423)C1(C)C (stereo unspecified) | inactive

Row | SMILES | cytotoxicity call
67 | NC(=O)c1cn([C@H]2O[C@@H](CO)[C@H](O)[C@@H]2O)c2ncnc(N)c12 | active
68 | Cc1ncc(CNC(=O)N(CCCl)N=O)c(N)n1.Cl | inactive
69 | COc1ccc(O)c(C(C)(C)C)c1 | inactive
70 | Cc1nn[nH]n1 | inactive
71 | COC(=O)[C@@]1(Cc2ccccc2CN=[N+]=[N-])N=C(c2ccc(OCCCO)cc2)O[C@H]1c1ccccc1N=[N+]=[N-] | inactive
72 | CCC(C(=O)[O-])C1CCC(C)C(C(C)C(O)C(C)C(=O)C(CC)C2OC3(C=CC(O)C4(CCC(C)(C5CCC(O)(CC)C(C)O5)O4)O3)C(C)CC2C)O1.[Na+] (stereo unspecified) | inactive
73 | CC(=O)[O][Hg][c]1ccccc1 | active
74 | COC(=O)C[C@H]1CC[C@@H]2NC[C@H](O)COC[C@H]2O1 | inactive
75 | CC(=O)OC1CC2C(C)(C)C(=O)C=CC2(C)C2CCC3(C)C(=CC(=O)OC3c3ccoc3)C12C (stereo unspecified) | inactive
76 | N[C@H]1C[C@H]1c1ccccc1 | inactive
77 | CN[C@H]1C[C@@H](N)[C@H](O)[C@@H](O[C@@H]2O[C@H](CO)[C@H](O)[C@@H]3O[C@@]4(O[C@H]23)O[C@H]([C@@H](N)CO)[C@H](O)[C@H](O)[C@H]4O)[C@@H]1O | active
78 | CC1OC(OC2CCC3(C=O)C4CCC5(C)C(C6=CC(=O)OC6)CCC5(O)C4CCC3(O)C2)C(O)C(O)C1O (stereo unspecified) | active
79 | CC(=O)OC[C@]12CCC(C)=C[C@H]1O[C@@H]1[C@H](O)[C@@H](OC(C)=O)[C@@]2(C)[C@]12CO2 | active
80 | O=c1cccc2n1CC1CNCC2C1 (stereo unspecified) | inactive
81 | C[C@H](CO)N1C[C@H](C)[C@@H](CN(C)C(=O)Oc2cccc3ccccc23)OCc2cn(nn2)CCCC1=O | inactive
82 | [N-]=[N+]=NCc1ccccc1C[C@]1(C(=O)NCc2ccccc2)N=C(c2ccc(OCCCO)cc2)O[C@H]1c1ccccc1N=[N+]=[N-] | inactive
83 | CCN(C)C(=O)Oc1cccc(C(C)N(C)C)c1.O=C(O)C(O)C(O)C(=O)O (stereo unspecified) | inactive
84 | CO[C@H]1[C@@H](O)C[C@@H](O[C@H]2[C@@H](O)C[C@@H](O[C@H]3[C@@H](O)C[C@@H](O[C@H]4CC[C@@]5(C)[C@@H](CC[C@H]6[C@@H]5C[C@@H](O)[C@@]5(C)[C@H](C7=CC(=O)OC7)CC[C@@]65O)C4)O[C@@H]3C)O[C@@H]2C)O[C@@H]1C | active
85 | CC(C)(CN)CNc1ccc([N+](=O)[O-])c2cccnc12 | inactive
86 | N#C[C@H](O[C@@H]1O[C@H](CO[C@@H]2O[C@H](CO)[C@@H](O)[C@H](O)[C@H]2O)[C@@H](O)[C@H](O)[C@H]1O)c1ccccc1 | inactive
